Only some compounds are listed: those with a hit (about 5.2% of all), similar ones and a draw of the others.
EphB4 ephrin blk – EphB4-ephrin-B2 interaction antagonists, primary screen, biochemical, TNYL-RAW peptide probe, fluorescence polarization; AID 720, 2007; EphB4 LBD / TNYL-RAW-Alexa532 peptide; hit rate 0.15% among 97,000; inhibition, % at 7 µM; Ephrin type-B receptor 4 (Homo sapiens), P54760;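 active = inhibition above the screen-wide mean inhibition plus 3 SD, cut at about 15% in these data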;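 note: 0% = DMSO wells and 100% = excess unlabeled TNYL-RAW peptide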
PostGolgi ctrl – growth inhibition of yeast control strain, primary screen, counter-screen for post-Golgi transport modulator project; efflux-deficient yeast background strain, growth absorbance A615, 16 h; inhibition, % at 10 µM; hit rate 5% among 98,000
PostGolgi yeast – phenotypic screen on post-Golgi transport, primary screen | post-Golgi transport phenotypic cell assay | inhibition, % at 10 µM | hit rate 0.9% among 98,000 | AID 739, 2007;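 note: yeast cells grown in 1536-well plates; yeast grown about 18 h at 30C before absorbance read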
Candida biofilm – clotrimazole potentiators killing Candida biofilms, primary screen, with clotrimazole, Alamar Blue; C. albicans biofilm + clotrimazole; inhibition, % at 6 µM; hit rate 0.14% among 85,000; AID 834, 2007;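 active = inhibition above 20%; inactive = inhibition below 20%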;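 note: preformed 24 hr biofilms exposed to compound for 48 hr; 0% = biofilm without compound and 100% = blank killed by clotrimazole plus chlorhexidine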
* marks the source's active call; other numbers are inactive results; x = no result shown. Cut-off read from the data, not from the text of the source, unless noted: active = inhibition above about 30%; inactive = the rest.

SMILES	EphB4 ephrin blk	PostGolgi ctrl	PostGolgi yeast	Candida biofilm
O=C1COc2ccccc2CN1	-1	-7	1	0
C=CCNC1=C(Cl)C(=O)N(c2ccccc2Cl)C1=O	-1	34*	-3	5
CCNc1c2c3c(cccc3n(C)c1=O)C(=O)c1ccccc1-2	26*	11	6	-3
Cc1ccc(N(CC(O)COCc2ccco2)S(=O)(=O)c2ccc(C)cc2)cc1 (stereo not drawn)	-1	5	-2	7
O=C(OC1CCN(c2ncc(C(F)(F)F)cc2Cl)CC1)c1ccc(Cl)cc1	-4	1	5	x
Cc1nn(Cc2ccccc2)c(=O)n1N(C)c1ncc(C(F)(F)F)cc1Cl	-1	4	5	3
Cc1cc(NC(=O)CCCS(=O)(=O)c2nc(-c3cccs3)cc(C(F)(F)F)n2)no1	-4	35*	13	x
Cc1nn(-c2ccccc2)c(C)c1/C=N/NC(=O)c1cc(C23CC4CC(CC(C4)C2)C3)[nH]n1	-1	60*	-2	x
Cc1nn(Cc2c(F)c(F)c(F)c(F)c2F)c(C)c1NC(=O)c1ccc(COc2ccccc2Cl)o1	0	80*	-4	x
Cc1cccc(Cn2c(=O)c3c(nc4n3CCCN4Cc3ccccc3)n(C)c2=O)c1	-2	42*	-6	4
O=C(NCCc1csc(-c2ccc(C(F)(F)F)cc2)n1)c1cccs1	-4	82*	4	13
Cc1cccc(C)c1OC(=O)CSc1nnc(-c2ccccc2O)o1	-2	-11	1	0
N#CCSc1nc2ccccc2c(=O)n1CCC(=O)NC1CCCCC1	7	35*	-6	3
COc1cc(/C=N/N(C)c2ccccc2)cc(Cl)c1O	3	48*	2	5
Cn1c(=O)c2c(nc(CN3CCN(Cc4ccccc4)CC3)n2Cc2cccc(Cl)c2)n(C)c1=O	x	x	x	-6
CN(C)S(=O)(=O)c1ccc(NC(=O)COC(=O)c2ccccn2)cc1	6	2	-19	1
Cn1c(SCC(=O)NC(=O)NCc2ccco2)nnc1C(F)(F)F	3	-12	-8	4
Nc1nc(-c2cccc(NS(=O)(=O)c3ccccc3)c2)cs1	-4	4	0	6
O=[N+]([O-])c1cccnc1NCCNc1ncc(C(F)(F)F)cc1Cl	-1	35*	5	x
N#Cc1nc(COc2ccccc2Cl)oc1NCc1cccnc1	6	47*	59*	3
CCCc1cc2c(cc1NC(=O)c1ccc(Br)cc1)OCO2	-8	-7	-3	x
O=C(Cn1c(=O)oc2ccccc21)N1CCN(c2ccccc2)CC1	0	31*	12	-1
Cc1nn(-c2ccccc2)c(C)c1/C=N/NC(=O)c1cc(C2CC2)[nH]n1	-3	2	-3	x
CCOc1ccc(C2/C(=C(\O)c3c(C)[nH]c(C(=O)OC)c3C)C(=O)C(=O)N2CCN(C)C)cc1 (stereo not drawn)	-10	0	-9	8
Cc1cccc(NC(=S)NNC(=O)CC(C)O)c1C (stereo not drawn)	1	48*	-3	x
SMILES	EphB4 ephrin blk	PostGolgi ctrl	PostGolgi yeast	Candida biofilm
CCC(C)NS(=O)(=O)c1ccc(NS(C)(=O)=O)cc1 (stereo not drawn)	-2	19	48*	5
O=c1[nH]c(SCc2ccc(Cl)cc2)nc2c1CCC2	x	17	1	5
CCNC1=C(Cl)C(=O)c2ccccc2C1=O	5	15	10	-4
O=C(c1cc2c(s1)-c1ccccc1OC2)N1CCN(c2ccccc2)CC1	0	55*	-10	2
CC(C)N(Cc1nc(-c2ccc(Cl)cc2)no1)C(=O)CCC1CCCC1	2	35*	3	8
C=CCN(C)CCCNC(=O)/C=N/O	x	x	x	-3
CCCNC(=O)C1CCN(S(=O)(=O)c2ccc(Br)cc2)CC1	4	x	x	7
CC1C/C(=N/N=C2/NC(=O)CS2)CC(C)(C)C1 (stereo not drawn)	-1	34*	3	x
COc1cccc(-c2cc(C(=O)N3CCN(C(c4ccccc4)c4ccccc4)CC3)no2)c1	4	1	38*	0
NC(=O)c1cc(-c2ccccc2)nc(N2CCOCC2)n1	-7	5	15	5
CCOC(=O)c1sc2nc(C)c3c(c2c1N)CC(C)(C)OC3	15*	2	17	1
CS(=O)(=O)N1CCC(C(=O)Nc2ccc3c(c2)OCCO3)CC1	7	17	1	4
c1ccc(-c2ccccc2-c2nc(-c3cccnc3)no2)cc1	-1	34*	38*	0
Cc1cccc(C)c1NC(=S)N1CCC(N(C)CC2CCCO2)CC1 (stereo not drawn)	-3	4	5	4
CCCCSC1=C(C#N)C(c2ccccc2C)CC(=O)N1 (stereo not drawn)	2	33*	11	2
CC1Cc2ccccc2N1C(=O)Cn1nnc(-c2ccccc2NC(=O)C2CCC2)n1 (stereo not drawn)	1	32*	4	x
CCOC(=O)C1CCN(CC(=O)Nc2c(C(=O)OC)[nH]c3ccc(Cl)cc23)CC1	4	10	3	4
Cn1c(=O)c2nc(-c3ccccc3)oc2c2ccccc21	-1	61*	9	1
c1ccc(CCn2nnnc2C(c2cccnc2)N2CCN(c3nc4ccccc4s3)CC2)cc1 (stereo not drawn)	-2	15	43*	x
COc1cc(-c2nnc3sc(-c4ccco4)nn23)cc(OC)c1OC	x	11	-2	9
CCOC(=O)C1=C(C)N=C2SC(C)C(=O)N2C1c1ccc(OC(C)=O)c(OC)c1 (stereo not drawn)	7	47*	0	x
N#Cc1nc(COc2cccc(Cl)c2)oc1NCc1ccco1	-9	33*	25	13
Cc1ccc(-c2nc(NC(=O)CSc3nnnn3-c3ccccc3)ns2)cc1	-3	48*	5	2
Cc1ccc(-c2nn(CC(=O)NCCN3CCOCC3)c(=O)c3ccccc23)cc1	4	-1	-4	12
O=C1CN(C(=O)c2ccco2)C(c2ccccc2)c2cc(Cl)ccc2N1 (stereo not drawn)	2	5	6	5
SMILES	EphB4 ephrin blk	PostGolgi ctrl	PostGolgi yeast	Candida biofilm
C/C=C/Cn1c(SCc2ccc(Cl)cc2)nc2c1c(=O)[nH]c(=O)n2C	0	43*	8	3
O=C(Nc1ccc2nsnc2c1)c1cccs1	-10	40*	-3	-1
CSC1=NCCN1C(=O)c1c(F)cccc1F	2	4	-1	4
N#Cc1cc2c(nc1SCc1ccncc1)CCC2	14	-2	4	4
Cc1ccc(Cl)cc1NC(=O)c1cnn2c1NC(c1ccco1)CC2C(F)(F)F (stereo not drawn)	2	58*	41*	1
CCN(CC)CCCN1C(=O)C(O)=C(C(C)=O)C1c1ccc(OC)cc1OC (stereo not drawn)	x	x	x	-3

Assay outcomes: PubChem, several laboratories
